High-throughput results (PubChem BioAssay)
Shown are actives, neighbours in structure and some others; about 11% of the full set was active somewhere.
VDR inhibitor – vitamin D3 receptor (human) inhibition | VDR-SRC2-3 peptide fluorescence polarization, 2 h | Potency, µM, inactives show max response, negative = inhibition, hits mostly inhibitors | 0.93% of 400,000 active; further: on the % scale 0 is the no-effect control and ±100 the full control effect
Target sequence (P11473 whole entry, looked up): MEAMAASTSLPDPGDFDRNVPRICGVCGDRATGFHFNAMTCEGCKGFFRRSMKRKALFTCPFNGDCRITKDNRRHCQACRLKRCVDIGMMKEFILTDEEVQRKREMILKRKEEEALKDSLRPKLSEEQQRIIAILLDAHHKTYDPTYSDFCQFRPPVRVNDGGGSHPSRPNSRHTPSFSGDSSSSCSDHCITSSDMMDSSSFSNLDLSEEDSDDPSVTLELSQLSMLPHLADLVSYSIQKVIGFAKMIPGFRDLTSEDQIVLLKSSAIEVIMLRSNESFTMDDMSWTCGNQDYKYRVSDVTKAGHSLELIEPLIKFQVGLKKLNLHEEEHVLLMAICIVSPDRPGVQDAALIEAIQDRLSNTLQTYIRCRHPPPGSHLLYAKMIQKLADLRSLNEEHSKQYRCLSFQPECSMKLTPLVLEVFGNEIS
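Measured by FP: displacement of SRC2-3 coactivator peptide from VDR by library compounds, following a two-hour ambient incubation.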
G9a block – G9a (human) methyltransferase inhibition | AID 504332 | 8.8% of 350,000 active | Q96KQ7 | Potency, µM (top dose mostly 102 µM), for the others: top-dose activity, negative = inhibition, most hits filed as inhibitors | G9a H3K9 monomethylation, AlphaScreen, 2 h; further: on the % scale 0 is the no-effect control and ±100 the full control effect; nearly all actives have a fitted effect of over 75% in size
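Methyltransferase reactions run at room temperature for 2 h (20 nM enzyme, 500 nM biotin-H3K9 peptide, 20 uM SAM) after a 15 min compound preincubation; product detected by AlphaScreen beads and anti-H3K9me1 antibody.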
JMJD2A Tudor inh – inhibitors of human JMJD2A Tudor domain. O75164. AlphaScreen JMJD2A-Tudor / H3K4me3 peptide binding. Potency, µM (top dose mostly 114 µM), without a hit: at the highest dose activity change, negative = inhibition, most hits filed as inhibitors. 4.4% of 390,000 active. AID 504339; further: on the % scale 0 is the no-effect control and ±100 the full control effect; nearly all actives have a fitted effect of over 50% in size
BAZ2B block – inhibitors of human BAZ2B bromodomain; 4.4% of 360,000 active; Q9UIF8; Potency, µM (series often up to 114 µM), inactives show top-dose activity change, negative = inhibition, hits mostly inhibitors; AID 504333; AlphaScreen BAZ2B-H3K14Ac peptide displacement; further: on the % scale 0 is the no-effect control and ±100 the full control effect; nearly all actives have a fitted effect of over 60% in size
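Compounds, titrated to a top concentration of 110 uM, were incubated 30 min at room temperature with preformed BAZ2B/acetyl-K14 H3 peptide complex (50 nM each). Proximity signal was measured by AlphaScreen after 20 min with beads.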
HP1b binding inh – blocks HP1-beta chromodomain binding to methylated histone tails. AlphaScreen HP1-beta / biotin-H3K9me3 peptide binding. Potency, µM (top dose mostly 114 µM), for the others: at the top dose activity change, negative = inhibition, usual class: inhibitors. P83916. 0.56% of 390,000 active; further: nearly all actives have a fitted effect of over 70% in size
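HP1-beta protein (50 nM final) preincubated 30 min at room temperature with biotinylated H3(1-18)K9me3 peptide (50 nM) in PBS pH 7.4, 0.01% Tween-20, then compound added for 30 min. AlphaScreen streptavidin donor/nickel chelate acceptor beads (10 ug/mL final), 30 min dark, luminescence read.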
PLK1 PBD inh – inhibitors of human PLK1 polo-box domain binding | Plk1 PBD binding of FITC phosphopeptide, fluorescence polarization | Potency, µM, for the others: max response, negative = inhibition, most hits filed as inhibitors | 2.8% of 360,000 active; further: series mostly up to about 57 µM; on the % scale 0 is the no-effect control and ±100 the full control effect; nearly all actives have a fitted effect of over 65% in size
* hit, by the source's call; ? = inconclusive; . = no result shown; ! = not confirmed by another sample; [ ] = dose if it differs, or a comment. The call rests on the fitted dose curve; in most records, active means well fitted curve in the direction sought with a large enough effect; inconclusive means small, poorly fitted or top-dose-only effect, or another doubt; inactive means no such curve, though single readings can be large; an effect the other way counts as inactive or inconclusive. Potency means the concentration at half of the fitted maximal effect.

SMILES	VDR inhibitor	G9a block	JMJD2A Tudor inh	BAZ2B block	HP1b binding inh	PLK1 PBD inh
COc1cccc(C2Nc3ccc4ccccc4c3C3=C2C(=O)CCC3)c1O (configuration not stated)	-2.3%	-18.2%	-8.5%	2.8%	13.1%	5.1%
Fc1ccccc1/C=N/N1CCN(Cc2ccccc2Cl)CC1	-8.2%	22.0%[0.501 µM]	50.1µM*	50.1µM*	-17.1%	-5.7%
CCc1ccc(CNC(=O)c2cnc3c(C)cccn3c2=O)cc1	-9.9%	23.8%[59 µM]	10.3%	-2.6%	42.6%	.
COCCN1CCn2c(nc3cc(NC(=O)Cn4nc(C)c5ccccc5c4=O)ccc32)C1	-6.7%	?	-14.8%	10.2%	24.2%	-2.9%
CC(=O)Nc1cc2c(c([N+](=O)[O-])c1C)C(C)(C)CC2(C)C	0.5%	.	-10.3%	.	5.1%	0.0%
CCc1ccc(NC(=O)Nc2ccccc2OCc2cc(=O)n3ccccc3n2)cc1	7.3%	7.0%[59 µM]	-16.2%	4.3%	7.8%[57 µM]	.
CCOc1ccc(C(C)C)cc1S(=O)(=O)Nc1cccc(-c2ccc(N3CCOCC3)nn2)c1	2.7%	2.8%[59 µM]	-10.9%	-0.8%	23.6%[57 µM]	.
CC(=NNC(=S)Nc1ccccc1Cl)c1ccccn1	-28.9%	.	56.2µM*	.	-32.2%	-4.9%
FC(F)(F)c1cccc(N2CCN(Cc3nnc(-c4ccc5c(c4)OCO5)o3)CC2)c1	-6.3%	1.6%[59 µM]	?	-37.2%	35.3%	.
COc1ccc2c(c1)CCc1sc(NC(=O)c3ccc(Br)cc3)nc1-2	2.6%	?	-28.0%	-0.9%	33.6%	.
CC(C)(C)C1=CC=C(C(C)(C)C)C(=O)C1=O	.	2.24µM*	.	-15.9%	.	.
Cc1nn(C(=O)c2cccc([N+](=O)[O-])c2)c(C)c1Cl	4.6%	?	-25.2%	-25.9%	-17.5%	-7.9%
C[C@@H]1NC(=O)N(CCCn2ccnc2)C1=O	3.1%	11.8%	-28.4%	50.1µM*	15.5%	-7.9%
Cc1[nH][nH]c(=O)c1C(c1cc([N+](=O)[O-])ccc1O)c1c(C)[nH][nH]c1=O	-7.1%	21.6%	-12.2%	-4.2%	10.9%	?
COc1ccc(CCN2CC(C(=O)NC3CCCCC3)CC2=O)cc1OC (configuration not stated)	16.4%	10.9%[59 µM]	2.1%	50.1µM*	40.9%	-8.2%
CC(C)CC(=O)Nc1nnc(S(=O)(=O)N(CC(C)C)c2ccccc2)s1	13.5%	18.5%[59 µM]	-4.9%	?	29.5%	.
CC1Sc2ccc(S(=O)(=O)CCC(=O)N3CCc4ccccc43)cc2NC1=O (configuration not stated)	-19.4%	-0.8%	25.1µM*	-22.0%	-4.2%	29.9µM*
Nc1ncnc(Sc2ncccn2)c1[N+](=O)[O-]	9.9%	?	-19.5%	79.4µM*	31.4%	?
CCC(C(=O)Nc1ccc(C(=O)O)cc1NC(=O)C(CC)c1ccccc1)c1ccccc1 (configuration not stated)	-22.4%	.	-13.3%	9.1%[0.457 µM]	17.0%	-17.1%
O=C(OCc1nnc(-c2ccccc2)o1)c1ccc(CO)cc1	1.8%	-3.1%	1.4%	-4.5%	26.2%	-12.1%
CCCCn1c(N)c(N(CC(C)C)C(=O)Cn2c(=O)cnc3ccccc32)c(=O)[nH]c1=O	12.9%	44.7µM*	7.5%	-1.3%	46.7%	4.8%
Cc1ccc(CNC(=O)c2ccc(CN3CC(=O)N4CCCCC4C3=O)cc2)cc1 (configuration not stated)	8.9%	-13.6%[59 µM]	-6.3%	-0.3%	23.1%	.
CCn1c(C)c(C2=CCN(S(=O)(=O)c3ccccc3)CC2)c2ccccc21	-10.4%	39.8µM*	?	?	?	3.7%
CCn1nnnc1SCC(=O)Nc1cc(OC)cc(OC)c1	-21.2%	8.5%	?	14.0%	-17.7%	3.36µM*
COc1ccc(CCNC(=O)c2ccc(OCc3c(C)noc3C)cc2)cc1OC	2.0%	24.5%[12.7 µM]	-1.3%	-2.1%	57.2%	7.3%
COC(=O)c1cccc(N2C(=O)c3cccnc3C2=O)c1	6.0%	?	44.7µM*	-112.6%	27.4%	3.9%
CC1(C)Cc2c(C#N)c(N3CCN(C(=O)c4ccccc4)CC3)nc(-c3ccco3)c2CS1	?	14.1µM*	-33.9%	50.1µM*	-1.5%	?
CC(Oc1ccccc1)C(=O)Nc1nnc(S(=O)(=O)N2CCCCCC2)s1 (configuration not stated)	-7.1%	2.82µM*!	8.91µM*!	1.78µM*!	46.8%	-11.4%
